We go through four compounds from PubChem BioAssay.

Records with an inconclusive call do not appear. The source made the active and inactive calls. Unless noted, the rule behind the calls is not given here.

The nature of assay [1]: yeast TOR pathway RPL19A-GFP modulators, primary screen, cell-based, S. cerevisiae, multiplex flow cytometry (AID 1862; in the data active = percent of DMSO control GFP below about 86%;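 note: lower values mimic rapamycin by blocking the RPL19A rise seen in DMSO cells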). The following applies: S. cerevisiae RPL19A-GFP strain, flow cytometry fluorescence, 3 h; at 10 µM; stronger effect = lower value. In general terms: A flow cytometer gives signals particle by particle.
A short description of assay [2]: modulators of MEP2-GFP levels in yeast, primary screen, S. cerevisiae, multiplex flow cytometry (AID 1867;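 active = GFP response, as percent of the DMSO control, above the screen-wide mean plus 3 SD, about 139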;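 note: median GFP channel fluorescence of barcode-gated MEP2-GFP cells measured by flow cytometry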). To be noted: S. cerevisiae MEP2-GFP strain, 3 h, at 10 µM, stronger effect = higher value.
Assay [3] is described as follows: modulators of CIT2-GFP expression in yeast, primary screen, S. cerevisiae, GFP fusion, multiplex flow cytometry (AID 1870;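 active = percent response above a set limit, the screen-wide mean plus 3 SD, cut at about 130% in these data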;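 note: barcoded CIT2-GFP strain pooled with four other GFP strains with rapamycin as positive control; median GFP fluorescence per well over plate mean of DMSO wells so 100% = DMSO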). The following applies: 3 h, at 10 µM, stronger effect = higher value.
Assay [4] in a line: modulators of LAP4-GFP expression in yeast, primary screen, S. cerevisiae, multiplex flow cytometry (AID 1873;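 active = GFP signal, as percent of the solvent control, above the screen mean plus 3 SD, about 149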). To be noted: 3 h, at 10 µM, stronger effect = higher value.
The nature of assay [5]: modulators of AGP1-GFP expression in yeast TOR pathway, primary screen, cell-based, multiplex flow cytometry, S. cerevisiae (AID 1887;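 active = GFP signal above the screen-wide mean plus 3 SD, that is over about 124.5% of the solvent control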;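 note: AGP1-GFP fusion strain of S. cerevisiae within a five-strain barcoded multiplex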). To be noted: 3 h, at 10 µM, stronger effect = higher value.
Assay [6] can be described thus: inhibitors of CD8+ T cell-vesicle binding, pilot screen, LFA-1/ICAM-1 modulator project, MLPCN validation set, flow cytometry (AID 2523;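 active = response below a set limit, under 55% cells CD8-positive and vesicle-bound, and CD8 cells' 90th-percentile brightness under 279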;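 for vesicle binding response: mean PE anti-B7-1 fluorescence of CD8+ cells relative to row control; 100% = QL9-loaded vesicles with DMSO vehicle in the same plate row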). To be noted: 2C mouse CD8+ T cells, at 7 µM, stronger effect = lower value; double positive events: measured here: CD8+/vesicle+ event percentage.
Assay [7] addresses Integrin beta-1 (Homo sapiens) + Integrin alpha-4 (Homo sapiens) (UniProt P13612+P05556). Kind of assay: inhibition of HUTS-21 binding to VLA-4, pilot screen, VLA-4 allosteric modulator project, U937 cells, HUTS-21 mAb, flow cytometry, validation set (AID 2674;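 active = inhibition above 50%, about 3 SD of the validation set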;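 note: antibody binding induced by the VLA-4 ligand LDV present at three times its Kd; 0% = LDV ligand with antibody and no compound and 100% = antibody without LDV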). The following applies: HUTS-21 LIBS mAb binding, at 6.7 µM, stronger effect = higher value.
A short description of assay [8]: superoxide lowering in aged yeast cells, pilot screen, validation compound set (AID 2706;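 active = superoxide response below 65% of plate, a cut near 3 SD across the whole screen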;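 note: yeast exposed to compound for one week at 30 degrees C before staining; 100% = mean of all compound wells on the same plate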). To be noted: S. cerevisiae aging, superoxide DHE fluorescence; at 10 µM; stronger effect = lower value.
The target in assay [9] is Beta-adrenergic receptor kinase 1 (Homo sapiens) (UniProt P25098). Kind of assay: GRK2 binders displacing RNA aptamer, biochemical, validation, human GRK2, bead flow cytometry (AID 488806;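 active = aptamer binding inhibition above 30%, about 3 SD of noise from non-fluorescent compounds; inactive = inhibition at or below 30%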). The following applies: bead-bound GRK2, FAM-aptamer displacement, at 10 µM, stronger effect = higher value.
Beta-adrenergic receptor kinase 1 (Homo sapiens), sequence (P25098 whole entry, looked up): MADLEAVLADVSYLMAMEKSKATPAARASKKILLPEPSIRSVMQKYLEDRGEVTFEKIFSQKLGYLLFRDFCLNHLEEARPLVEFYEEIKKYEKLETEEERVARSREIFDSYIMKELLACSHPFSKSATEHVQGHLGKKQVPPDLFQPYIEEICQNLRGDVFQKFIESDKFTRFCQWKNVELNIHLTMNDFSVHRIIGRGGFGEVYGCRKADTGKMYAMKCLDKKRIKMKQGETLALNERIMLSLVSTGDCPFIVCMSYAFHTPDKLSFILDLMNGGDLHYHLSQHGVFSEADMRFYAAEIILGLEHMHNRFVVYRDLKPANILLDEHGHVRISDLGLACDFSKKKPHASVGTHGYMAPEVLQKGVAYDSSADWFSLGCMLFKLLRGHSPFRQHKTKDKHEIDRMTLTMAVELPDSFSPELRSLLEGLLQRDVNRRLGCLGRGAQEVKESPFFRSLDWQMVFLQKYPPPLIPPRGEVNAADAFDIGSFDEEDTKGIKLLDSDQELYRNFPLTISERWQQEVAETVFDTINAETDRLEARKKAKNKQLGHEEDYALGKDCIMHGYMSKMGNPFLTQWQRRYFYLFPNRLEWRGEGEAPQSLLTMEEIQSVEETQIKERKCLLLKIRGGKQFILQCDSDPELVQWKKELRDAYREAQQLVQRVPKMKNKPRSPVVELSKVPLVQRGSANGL
The target in assay [10] is Beta-2 adrenergic receptor (Homo sapiens) (UniProt P07550). Kind of assay: beta2AR agonists driving receptor internalization, pilot screen, cell-based, FAP fluorogen, flow cytometry, validation set (AID 504459;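 active = percent response above 42, roughly 3 SD of non-fluorescent test compounds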;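 note: agonist-driven loss of surface beta2AR via internalization measured by FAP dye flow cytometry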). The following applies: Am2.2-beta2AR cells, FAP surface receptor flow cytometry; at 10 µM; stronger effect = higher value.
Beta-2 adrenergic receptor (Homo sapiens), sequence (P07550 whole entry, looked up): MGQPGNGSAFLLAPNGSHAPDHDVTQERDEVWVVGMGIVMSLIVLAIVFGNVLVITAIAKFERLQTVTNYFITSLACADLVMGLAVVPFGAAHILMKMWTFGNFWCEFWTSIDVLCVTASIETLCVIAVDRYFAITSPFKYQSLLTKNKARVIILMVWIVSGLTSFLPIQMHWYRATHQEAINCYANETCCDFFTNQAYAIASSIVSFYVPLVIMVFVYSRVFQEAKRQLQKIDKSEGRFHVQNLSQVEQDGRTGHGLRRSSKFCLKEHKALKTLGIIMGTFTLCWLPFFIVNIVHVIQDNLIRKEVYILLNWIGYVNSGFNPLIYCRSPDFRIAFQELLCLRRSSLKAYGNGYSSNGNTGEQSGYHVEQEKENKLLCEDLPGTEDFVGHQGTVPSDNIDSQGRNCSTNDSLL
Assay [11] addresses AP-2 complex subunit beta (Homo sapiens) (UniProt P63010). Kind of assay: inhibitors of arrestin peptide binding to AP2, pilot screen, biochemical, validation set, GST-AP2 beads, flow cytometry (AID 504541;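 active = inhibition above 54%, about 3 SD of non-fluorescent compounds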;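 note: AP2 carries R879A mutation and is captured from E. coli lysate; bead-bound FITC arrestin peptide fluorescence measuring arrestin peptide binding to AP2; 0% = DMSO wells and 100% = excess unlabeled arrestin peptide control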). The following applies: FITC arrestin peptide, at 10 µM, stronger effect = higher value.
The nature of assay [12]: yeast V-ATPase proton transport modulators, S. cerevisiae, pHLuorin, HTS validation (AID 504600; in the data active = response above about 15%;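 note: plate controls were DMSO for no effect and reference compound for full effect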). The following applies: S. cerevisiae pHLuorin cytosolic pH, at 10 µM, stronger effect = higher value.
In assay [13] the test system is anti-desmoglein-3 scFv antibody binding to human DSG3. Kind of assay: inhibitors of anti-DSG3 scFv binding to DSG3, pilot screen, biochemical, validation compound set, bead-based, flow cytometry (AID 588368;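 active = binding below the plate cutoff, the plate median minus 3 SD, with a reading above zero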;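 note: signal is the median channel fluorescence of bead-bound GFP antibody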). The following applies: Protein G beads, DSG3-Fc, scFv-GFP binding, at 10 µM, stronger effect = lower value.
Assay [14] concerns Botulinum neurotoxin type F light chain protease (Clostridium botulinum). Kind of assay: Botulinum neurotoxin type F light chain protease inhibition, multiplex microsphere flow cytometry, validation set (AID 588459). The following applies: multiplex microsphere protease substrate cleavage assay, at 10 µM, stronger effect = higher value.
The target of assay [15] is Botulinum neurotoxin type A (Clostridium botulinum) (UniProt P0DPI0). Kind of assay: BoNT/A light chain protease inhibitors, biochemical, multiplex microsphere flow cytometry, validation set (AID 588460). To be noted: at 10 µM, stronger effect = higher value.
Assay [16] concerns the target Lethal factor (Bacillus anthracis) (UniProt P15917). Kind of assay: Lethal factor protease inhibitors, Bacillus anthracis, multiplex microsphere cleavage assay, validation set (AID 588461). To be noted: flow cytometry, at 10 µM, stronger effect = higher value.
The nature of assay [17]: inhibitors of fungal efflux pumps CDR1, CDR2, MDR1, pilot screen, validation compound set, multiplex, phenotypic (AID 588506;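 active = efflux inhibition above 0.42, the validation set average plus 4 SD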;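 note: Nile Red retained in cells so higher fluorescence means more efflux inhibition; 0 = negative control wells and 1 = enniatin B 25 µM full block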). The following applies: S. cerevisiae pump-expressing triplex, Nile Red efflux flow cytometry; at 10 µM; stronger effect = higher value.
The target in assay [18] is ATP-binding cassette sub-family B member 6 (Homo sapiens) (UniProt Q9NP58). Kind of assay: ABCB6 transporter inhibitors, pilot screen, K562-ABCB6 cells, flow cytometry, validation set (AID 588550;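 active = inhibition above the screen-wide mean plus 3 SD, about 51%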;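 note: 0% = DMSO wells and 100% = benzethonium chloride 70 µM positive control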). The following applies: K562-ABCB6 porphyrin accumulation, 1 h, at 10 µM, stronger effect = higher value.
ATP-binding cassette sub-family B member 6 (Homo sapiens), sequence (Q9NP58 whole entry, looked up): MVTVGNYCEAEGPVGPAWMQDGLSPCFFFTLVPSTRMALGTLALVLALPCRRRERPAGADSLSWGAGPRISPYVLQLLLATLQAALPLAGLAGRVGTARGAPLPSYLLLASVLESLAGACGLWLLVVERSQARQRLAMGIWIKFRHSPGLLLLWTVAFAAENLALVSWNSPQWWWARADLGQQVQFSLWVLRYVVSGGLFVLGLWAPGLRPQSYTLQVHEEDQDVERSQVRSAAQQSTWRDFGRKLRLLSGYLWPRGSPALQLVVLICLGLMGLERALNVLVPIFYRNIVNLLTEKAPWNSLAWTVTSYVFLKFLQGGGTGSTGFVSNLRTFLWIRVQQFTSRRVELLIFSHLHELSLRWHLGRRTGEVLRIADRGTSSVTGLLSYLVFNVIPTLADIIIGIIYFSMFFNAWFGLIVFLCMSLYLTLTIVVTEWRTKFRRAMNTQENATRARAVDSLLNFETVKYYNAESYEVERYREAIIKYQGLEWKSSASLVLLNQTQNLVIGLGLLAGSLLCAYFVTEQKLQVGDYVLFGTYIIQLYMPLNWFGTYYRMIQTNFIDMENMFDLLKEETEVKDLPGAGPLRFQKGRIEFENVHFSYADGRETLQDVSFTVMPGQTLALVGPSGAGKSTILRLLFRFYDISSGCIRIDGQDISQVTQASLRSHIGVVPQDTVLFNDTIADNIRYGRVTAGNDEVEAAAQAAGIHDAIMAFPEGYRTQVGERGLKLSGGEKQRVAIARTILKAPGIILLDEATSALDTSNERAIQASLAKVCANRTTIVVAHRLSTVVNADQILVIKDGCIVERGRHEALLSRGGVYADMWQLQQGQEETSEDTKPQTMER
The nature of assay [19]: promoters of myeloid differentiation in arrested cells, primary screen, cell-based, GFP/MAC1 double positive, flow cytometry, validation set (AID 588685;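 active = differentiation response of at least 50%, scaled between solvent and reference control, from cells with both markers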;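 note: compound exposure lasts four days before antibody staining and flow analysis; 0% = DMSO wells and 100% = 5 µM fulvestrant positive control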). The following applies: ER-HoxA9 marrow cells, stronger effect = higher value.

Lethal factor (Bacillus anthracis), sequence (P15917 whole entry, looked up): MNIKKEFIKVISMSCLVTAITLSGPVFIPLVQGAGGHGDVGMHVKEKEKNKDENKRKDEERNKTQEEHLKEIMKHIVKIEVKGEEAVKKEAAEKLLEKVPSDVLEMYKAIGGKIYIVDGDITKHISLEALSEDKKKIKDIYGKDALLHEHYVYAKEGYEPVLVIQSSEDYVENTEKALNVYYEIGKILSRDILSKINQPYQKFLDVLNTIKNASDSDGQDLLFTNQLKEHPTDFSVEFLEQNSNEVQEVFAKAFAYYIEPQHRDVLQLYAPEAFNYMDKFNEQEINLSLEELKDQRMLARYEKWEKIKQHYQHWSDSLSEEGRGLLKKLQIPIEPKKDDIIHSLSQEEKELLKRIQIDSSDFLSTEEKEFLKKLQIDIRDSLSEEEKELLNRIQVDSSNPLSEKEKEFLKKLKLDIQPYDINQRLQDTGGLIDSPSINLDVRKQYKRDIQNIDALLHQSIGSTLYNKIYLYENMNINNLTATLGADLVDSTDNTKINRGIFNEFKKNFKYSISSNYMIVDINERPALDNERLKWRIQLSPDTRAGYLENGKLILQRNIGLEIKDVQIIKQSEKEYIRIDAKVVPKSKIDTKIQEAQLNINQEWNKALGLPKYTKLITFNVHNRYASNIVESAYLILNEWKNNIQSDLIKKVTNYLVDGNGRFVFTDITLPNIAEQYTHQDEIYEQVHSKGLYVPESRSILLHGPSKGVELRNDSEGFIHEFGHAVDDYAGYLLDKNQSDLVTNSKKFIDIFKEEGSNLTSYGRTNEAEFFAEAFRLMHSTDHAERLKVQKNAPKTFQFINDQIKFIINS
Integrin beta-1 (Homo sapiens) + Integrin alpha-4 (Homo sapiens), sequence (P05556 whole entry, looked up): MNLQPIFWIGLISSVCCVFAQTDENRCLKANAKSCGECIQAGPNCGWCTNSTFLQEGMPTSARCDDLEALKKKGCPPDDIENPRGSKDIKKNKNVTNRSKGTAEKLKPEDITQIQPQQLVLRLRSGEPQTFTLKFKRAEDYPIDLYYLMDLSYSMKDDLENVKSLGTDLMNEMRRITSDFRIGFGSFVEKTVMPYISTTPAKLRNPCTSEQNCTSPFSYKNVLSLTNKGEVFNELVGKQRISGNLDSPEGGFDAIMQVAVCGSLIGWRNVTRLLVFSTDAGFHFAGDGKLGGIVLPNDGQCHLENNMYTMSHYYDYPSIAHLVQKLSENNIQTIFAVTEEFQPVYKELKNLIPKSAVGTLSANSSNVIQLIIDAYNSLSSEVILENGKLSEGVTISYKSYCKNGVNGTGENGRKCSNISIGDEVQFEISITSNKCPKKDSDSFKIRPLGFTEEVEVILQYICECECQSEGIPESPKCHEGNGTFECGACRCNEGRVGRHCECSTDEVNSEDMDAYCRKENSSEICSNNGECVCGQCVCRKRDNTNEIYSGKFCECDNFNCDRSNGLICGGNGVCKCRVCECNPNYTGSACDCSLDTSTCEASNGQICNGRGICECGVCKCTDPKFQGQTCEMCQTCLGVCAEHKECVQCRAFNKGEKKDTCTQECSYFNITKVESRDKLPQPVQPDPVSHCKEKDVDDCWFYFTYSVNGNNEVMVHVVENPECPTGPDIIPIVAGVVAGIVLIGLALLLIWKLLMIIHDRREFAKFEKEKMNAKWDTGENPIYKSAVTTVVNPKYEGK
Integrin beta-1 (Homo sapiens) + Integrin alpha-4 (Homo sapiens), sequence (P13612 whole entry, looked up): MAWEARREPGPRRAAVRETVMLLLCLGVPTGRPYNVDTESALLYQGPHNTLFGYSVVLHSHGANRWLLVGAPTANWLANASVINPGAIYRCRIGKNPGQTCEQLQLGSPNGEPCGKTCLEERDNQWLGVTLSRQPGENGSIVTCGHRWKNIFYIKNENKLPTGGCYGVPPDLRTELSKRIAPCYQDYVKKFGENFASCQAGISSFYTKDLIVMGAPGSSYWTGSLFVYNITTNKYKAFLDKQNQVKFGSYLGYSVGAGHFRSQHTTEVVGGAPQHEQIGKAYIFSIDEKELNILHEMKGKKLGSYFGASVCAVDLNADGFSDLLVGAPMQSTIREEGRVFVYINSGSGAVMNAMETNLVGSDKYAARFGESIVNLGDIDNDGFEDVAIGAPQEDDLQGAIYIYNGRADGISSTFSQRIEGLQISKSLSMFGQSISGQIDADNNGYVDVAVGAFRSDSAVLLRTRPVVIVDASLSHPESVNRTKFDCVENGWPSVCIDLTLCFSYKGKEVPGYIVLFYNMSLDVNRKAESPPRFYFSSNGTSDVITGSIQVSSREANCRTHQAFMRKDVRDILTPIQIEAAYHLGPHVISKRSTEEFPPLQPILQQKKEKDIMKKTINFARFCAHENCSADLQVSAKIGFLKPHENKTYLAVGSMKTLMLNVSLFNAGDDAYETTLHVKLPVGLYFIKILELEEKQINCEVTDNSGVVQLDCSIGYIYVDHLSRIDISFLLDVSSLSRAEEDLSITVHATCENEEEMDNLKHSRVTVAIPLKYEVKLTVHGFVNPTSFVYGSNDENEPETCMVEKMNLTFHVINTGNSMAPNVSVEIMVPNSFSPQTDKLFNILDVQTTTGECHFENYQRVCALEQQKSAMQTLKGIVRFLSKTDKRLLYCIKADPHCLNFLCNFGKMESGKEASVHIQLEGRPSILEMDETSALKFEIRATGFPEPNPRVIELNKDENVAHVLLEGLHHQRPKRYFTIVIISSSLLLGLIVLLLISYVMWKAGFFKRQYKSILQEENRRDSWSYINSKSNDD

Usually inhibition stands for the change of the read-out against control, counted positive when it falls. For `NC(=O)CN1CCCC1=O`, in assay [1], the percent of DMSO control GFP is 95% (inactive). Further, the GFP response vs DMSO in [2] was 113% (inactive); in assay [4] it was 73.2% (inactive). The percent response of DMSO control in assay [3] is 118% (inactive). Besides, in assay [5], the GFP response, % of DMSO is 91% (inactive). The compound also registered a double positive events in assay [6] of 54.5%. Moreover, the vesicle binding response in assay [6] is 191% (inactive). Moreover, the inhibition was 3.55% (inactive) in [7]; -5.52% (inactive) in assay [11]; 1.5% (inactive) in assay [14]; 0.4% (inactive) in assay [15]; 1.1% (inactive) in assay [16]; 4% (inactive) in assay [18]. Moreover, in [8], the superoxide response (% of plate) was 95.8% (inactive). Moreover, the aptamer binding inhibition in assay [9] is -4% (inactive). Further, the results for the response in assay [10] and in assay [12] were -20.5% (inactive) and 0.81% (inactive), respectively. Further, the binding (% of control) in [13] is 105% (inactive). Further, the efflux inhibition (fraction of control) in [17] was -0.09 (inactive). Moreover, in [19], the differentiation response was -1.64% (inactive).

Take `C[C@H]1CC[C@@]2(C)[C@@H](CC[C@@H]3[C@@H]2CC[C@]2(C)[C@@H](O)CC[C@@H]32)C1`: in [1], the percent of DMSO control GFP was 99.9% (inactive). Besides, the values for the GFP response vs DMSO in assay [2] and in assay [4] were 103% (inactive) and 137% (inactive), respectively. Besides, the percent response of DMSO control in assay [3] was 92% (inactive). The GFP response, % of DMSO in assay [5] was 102% (inactive). This compound came in with a double positive events in assay [6] of 61%. Moreover, in assay [6], the vesicle binding response was 376% (inactive). Also, the inhibition in [7] is 6.4% (inactive); in assay [11], -8.56% (inactive); in assay [14], 2% (inactive); in [15] it was 1.1% (inactive); in [16] it was -4.7% (inactive); in assay [18], -3% (inactive). The superoxide response (% of plate) in [8] is 97.5% (inactive). The aptamer binding inhibition in [9] was 0% (inactive). Moreover, the response is 8.67% (inactive) in [10] and 1.08% (inactive) in assay [12]. Further, in [13], the binding (% of control) is 99.5% (inactive). The efflux inhibition (fraction of control) in assay [17] was -0.03 (inactive). Also, the differentiation response in assay [19] was -8.8% (inactive).

Regarding `O=c1c2ccccc2nc(/C=C/c2ccc3c(c2)OCO3)n1-c1ccccc1`, the percent of DMSO control GFP in assay [1] is 102% (inactive). The results for the GFP response vs DMSO in assay [2] and in assay [4] were 105% (inactive) and 110% (inactive), respectively. The percent response of DMSO control in assay [3] was 100% (inactive). In assay [5], the GFP response, % of DMSO is 98.9% (inactive). Further, the double positive events in [6] was determined as 59.9%. Moreover, the vesicle binding response in assay [6] was 140% (inactive). Also, the inhibition is 1.44% (inactive) in [7]; -1.43% (inactive) in [11]; -0.7% (inactive) in assay [14]; 0.6% (inactive) in [15]; -5% (inactive) in [16]; 0% (inactive) in assay [18]. In addition, the superoxide response (% of plate) in assay [8] was 90.1% (inactive). Moreover, the aptamer binding inhibition in assay [9] is 4% (inactive). Further, the response was -4.14% (inactive) in [10] and -7.21% (inactive) in [12]. Moreover, the binding (% of control) in assay [13] is 106% (inactive). Moreover, the efflux inhibition (fraction of control) in assay [17] is 0.33 (inactive). The differentiation response in assay [19] was 7.82% (inactive).

Regarding `C[C@]12CC[C@@H](O)C[C@@H]1CC[C@@H]1[C@@H]2CC[C@]2(C)C(=O)CC[C@@H]12`, the percent of DMSO control GFP in [1] is 100% (inactive). The GFP response vs DMSO in [2] is 99.7% (inactive); in assay [4], 147% (inactive). Further, the percent response of DMSO control in [3] is 84.1% (inactive). Besides, the GFP response, % of DMSO in assay [5] was 101% (inactive). This compound also came in with a double positive events in [6] of 62.8%. The vesicle binding response in assay [6] was 118% (inactive). The inhibition in assay [7] was -2.43% (inactive); in [11], -0.33% (inactive); in assay [14], 2% (inactive); in [15], -0.3% (inactive); in assay [16], -2.4% (inactive); in assay [18], 0% (inactive). For the same compound, the superoxide response (% of plate) in [8] is 75.3% (inactive). In addition, the aptamer binding inhibition in assay [9] is 3% (inactive). Further, the response is 20.4% (inactive) in [10] and -2.85% (inactive) in assay [12]. In addition, in [13], the binding (% of control) was 99% (inactive). Moreover, the efflux inhibition (fraction of control) in assay [17] was -0.07 (inactive). Besides, the differentiation response in assay [19] is -4.57% (inactive).
